Assay results taken from PubChem BioAssay AID1347145 (National Center for Advancing Translational Sciences (NCATS), 2019).
Inconclusive results are not listed. Activity calls are given as the source filed them. The call rests on the fitted dose curve; in most records, active means well fitted inhibition curve with a large enough effect; inconclusive means small, poorly fitted or top-dose-only effect; inactive means no such curve, though single readings can be large or run the other way.

target: N-terminal Xaa-Pro-Lys N-methyltransferase 1 (Homo sapiens) (UniProt Q9BV86); assay: qHTS Assay for Inhibitors of N-terminal methyltransferase 1 (NTMT1): MTaseGlo Assay Confirmatory Screen, Round 1; conditions: Recombinant NTMT1, MTase-Glo SAH luminescence; series mostly up to 57.1 µM
Procedure, shortened: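 Luminescence from MTase-Glo conversion of SAH to ATP measured activity after a 30 min RT reaction with 1 µM SPKRIA substrate, 100 µM SAM and 125 nM enzyme. Normalization used no-enzyme and DMSO controls, followed by Hill fitting.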

N-terminal Xaa-Pro-Lys N-methyltransferase 1 (Homo sapiens), sequence (Q9BV86 whole entry, looked up): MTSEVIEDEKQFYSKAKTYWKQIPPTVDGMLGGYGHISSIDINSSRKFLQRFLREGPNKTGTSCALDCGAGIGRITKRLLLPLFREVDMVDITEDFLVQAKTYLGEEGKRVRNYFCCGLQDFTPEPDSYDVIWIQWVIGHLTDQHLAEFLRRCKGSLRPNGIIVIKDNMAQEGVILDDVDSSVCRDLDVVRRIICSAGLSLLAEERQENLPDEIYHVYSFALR

Potency, inactive:
Nc1ncnc2c1ncn2[C@@H]1O[C@H](COP(=O)(O)OP(=O)(O)OC[C@H]2OC(O)[C@H](O)[C@@H]2O)[C@@H](O)[C@H]1O (stereo partly drawn)
CCCCC#Cc1nc(NC)c2ncn([C@@H]3O[C@H](CO)[C@@H](O)C3O)c2n1 (stereo partly drawn)
CNC(=O)[C@H]1O[C@H](n2cnc3c(NCc4cccc(I)c4)ncnc32)[C@@H](O)[C@@H]1O
OCC1OC(n2cnc3c(NO)ncnc32)C(O)C1O (stereo not drawn)
COc1cc2nc(N3CCCN(C)CC3)nc(N3CCN(C)CC3)c2cc1OC
COc1cc2c(NC3CCN(C(C)C)CC3)nc(N3CCCN(C(C)C)CC3)nc2cc1OCCOCCN(C)C
C[S+](CC[C@H](N)C(=O)O)C[C@H]1O[C@@H](n2cnc3c(N)ncnc32)[C@H](O)[C@@H]1O (stereo partly drawn)
OC[C@@H]1O[C@@H](n2cnc3c(N[C@H]4CCC[C@@H]4O)ncnc32)[C@H](O)[C@H]1O
CCN(c1cc(-c2ccc(CN3CCOCC3)cc2)cc(C(=O)NCc2c(C)cc(C)[nH]c2=O)c1C)C1CCOCC1
CCN(CC)c1nc(NC2CCN(C)CC2)c2cc(OC)c(OC)cc2n1
NC(=S)c1ccc[n+]([C@@H]2O[C@@H](COP(=O)([O-])OP(=O)(O)OC[C@H]3O[C@@H](n4cnc5c(N)ncnc54)[C@H](OP(=O)(O)O)[C@@H]3O)C(O)C2O)c1 (stereo partly drawn)
COc1cc2nc(NC3CCN(C)CC3)nc(N3CCCN(C)CC3)c2cc1OC
COc1cc2c(NC3CCN(C)CC3)nc(N3CCCN(C)CC3)nc2cc1O
